Data as given in PubChem BioAssay (NCATS).
Results filed as inconclusive are left out. Entries that show only a call come without a potency. The source made the active and inactive calls. Unless noted, calls follow the shape of the full dose curve.

Legend:
[1] = qHTS for Inhibitors of the Functional Ribonucleoprotein Complex (vRNP) of Lassa (LASV) Arenavirus: Viability assay - alamar blue signal for LASV Primary Screen (AID 1347083; calls by dose curve; tested in HEK293 reporter line; also: nearly all actives have a fitted effect of over 80% in size); settings: cell viability, alamar blue fluorescence (LASV minigenome counter-screen); series mostly up to 57.5 µM
[2] = qHTS for Inhibitors of the Functional Ribonucleoprotein Complex (vRNP) of Lymphocytic Choriomeningitis Arenaviruses (LCMV): Viability assay - alamar blue signal for LCMV Primary Screen (AID 1347085; calls by dose curve; tested in HEK293 reporter line; also: nearly all actives have a fitted effect of over 80% in size); settings: alamar blue viability counter-screen, LCMV vRNP screen cells; series mostly up to 57.5 µM
[3] = target: Nucleoprotein (Lymphocytic choriomeningitis virus (strain Armstrong)) (UniProt P09992); experiment: qHTS for Inhibitors of the Functional Ribonucleoprotein Complex (vRNP) of Lymphocytic Choriomeningitis Arenaviruses (LCMV): LCMV Primary Screen - GLuc reporter signal (AID 1347086); settings: LCMV minigenome vRNP cell assay, Gaussia luciferase reporter; series mostly up to 57.5 µM; also: nearly all actives have a fitted effect of over 70% in size
Nucleoprotein (Lymphocytic choriomeningitis virus (strain Armstrong)), sequence (P09992 whole entry, looked up): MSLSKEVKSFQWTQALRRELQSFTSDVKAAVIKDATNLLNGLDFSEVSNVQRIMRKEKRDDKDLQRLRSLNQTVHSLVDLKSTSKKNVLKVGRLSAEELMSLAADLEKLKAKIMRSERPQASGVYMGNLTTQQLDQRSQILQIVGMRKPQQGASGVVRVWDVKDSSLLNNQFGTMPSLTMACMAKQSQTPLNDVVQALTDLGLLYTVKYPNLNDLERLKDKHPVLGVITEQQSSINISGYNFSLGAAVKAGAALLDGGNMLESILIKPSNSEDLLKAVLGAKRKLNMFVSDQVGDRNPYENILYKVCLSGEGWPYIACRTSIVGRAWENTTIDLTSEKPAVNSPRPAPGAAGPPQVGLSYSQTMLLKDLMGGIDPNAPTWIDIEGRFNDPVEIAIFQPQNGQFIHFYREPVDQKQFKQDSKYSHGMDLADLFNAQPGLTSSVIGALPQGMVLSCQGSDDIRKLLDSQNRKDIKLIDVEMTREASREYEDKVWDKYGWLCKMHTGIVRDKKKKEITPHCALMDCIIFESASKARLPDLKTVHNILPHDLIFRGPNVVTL
Potency is read from the fitted curve at half-maximal effect.

Structure (SMILES) | Potency [1] | Potency [2] | Potency [3]
N#CC[C@H](C1CCCC1)n1cc(-c2ncnc3[nH]ccc23)cn1 | inactive | inactive | inactive
COc1nc(-c2ccc3c(c2)OCO3)n(-c2ccc(NC(=O)CSc3ccccc3)cc2)n1 | inactive | inactive | inactive
c1ccc2occc2c1 | inactive | inactive | inactive
O=C(O)Cc1cnc[nH]1 | inactive | inactive | inactive
Cn1cc(-c2[nH]c3cc(NC(=O)[C@H](N)C4CCCCC4)cc4c3c2C=NNC4=O)cn1 | 3.43 µM (active) | 4.85 µM (active) | 2.73 µM (active)
NC1CCc2cc(O)c(O)cc2C1 (configuration not stated) | inactive | inactive | inactive
NCCc1c[nH]c2ccc(O)cc12 | inactive | inactive | inactive
COc1ccccc1O | inactive | inactive | inactive
COc1ccc(CCN(C)CCCOc2ccc(S(=O)(=O)c3[nH]c4ccccc4c3C(C)C)cc2)cc1OC | inactive | inactive | inactive
NC(CO)(CO)CCc1ccc(Sc2cccc(OCc3ccccc3)c2)cc1Cl | inactive | inactive | inactive
CCOC(=O)[C@@H](N)CCC(=O)N[C@@H](CSCc1ccccc1)C(=O)N[C@@H](C(=O)OCC)c1ccccc1 | inactive | inactive | inactive
CO[C@H]1C=CC=C(C)C(=O)NC2=CC(=O)C(NCCN(C)C)=C(C[C@@H](C)C[C@H](OC)[C@@H](O)[C@@H](C)C=C(C)[C@@H]1OC(N)=O)C2=O | 0.611 µM (active) | 0.544 µM (active) | 0.306 µM (active)
COc1ccc(C=Cc2cc(OC)c(OC)c(OC)c2)cc1O | inactive | inactive | inactive
CC(=O)Nc1ccc([C@H](C)C(=O)Nc2ncc(C(C)C)s2)cc1 | 1.22 µM (active) | 0.611 µM (active) | 1.09 µM (active)
Cc1cn2c(-c3cn[nH]c3)cnc2c(Nc2ccc(C(=O)N3CCNCC3)cc2F)n1 | 3.85 µM (active) | 1.93 µM (active) | 2.73 µM (active)
CC(C)(C)COc1ccc(-n2cc(C(=O)O)cn2)cc1C#N | inactive | inactive | inactive
Cc1cc(C=c2sc3nc4ccccc4n3c2=O)c(C)n1-c1ccccc1 | inactive | inactive | inactive

Structure (SMILES) | Potency [1] | Potency [2] | Potency [3]
COC(=O)Nc1ccc(-c2nc(N3CCOCC3)c3cnn(C4CCN(C(=O)OC)CC4)c3n2)cc1 | inactive | inactive | inactive
CC(C)(c1ccc(O)cc1)c1ccc(O)cc1 | inactive | inactive | inactive
COc1cc(Oc2ccnc3cc(OC)c(OC)cc23)ccc1NC(=O)NC(C)c1nccs1 (configuration not stated) | inactive | inactive | inactive
N[C@H]1C(O)O[C@H](CO)[C@@H](O)[C@@H]1O (some centres not stated) | inactive | inactive | inactive
c1ccc(-c2nn3c(c2-c2ccnc4cc(OCCN5CCOCC5)ccc24)CCC3)nc1 | inactive | inactive | inactive
N=C1N=C(N)c2cc3ccccc3cc21 | inactive | inactive | inactive
CC(C)(C)C(O)/C=C/c1ccc2c(c1)OCO2 (configuration not stated) | inactive | inactive | inactive
NC(=O)Nc1cc(-c2cccc(F)c2)sc1C(=O)N[C@H]1CCCNC1 | 0.306 µM (active) | 1.53 µM (active) | 3.43 µM (active)
O=C1C(CCC(O)c2ccc(F)cc2)C(c2ccc(O)cc2)N1c1ccc(F)cc1 (configuration not stated) | inactive | inactive | inactive
CNCCc1c[nH]c2ccc(O)cc12 | inactive | inactive | inactive
CCCCOCCOc1nc(-c2ccc(C(=O)O)c(F)c2)sc1C | inactive | inactive | inactive
CCOC(CN1C(=O)[C@](CC(=O)Nc2ccc(C)cc2)(NC(=O)Nc2ccc(C)cc2)c2ccccc21)OCC | inactive | inactive | inactive
CC(C)(C(=O)NCC(F)(F)C(F)(F)F)C(=O)N[C@@H]1C(=O)Nc2ccccc2-c2ccccc21 | 19.3 µM (active) | 5.44 µM (active) | 10.9 µM (active)
Cc1[nH]nc2ccc(-c3cncc(OC[C@@H](N)Cc4ccccc4)c3)cc12 | 0.172 µM (active) | 1.37 µM (active) | 0.273 µM (active)
CNC(=O)c1ccc(N2C(=S)N(c3ccc(C#N)c(C(F)(F)F)c3)C(=O)C2(C)C)cc1F | inactive | inactive | inactive
c1ccc2sc(C3(N4CCCCC4)CCCCC3)cc2c1 | inactive | inactive | inactive
CC(C)c1ccccc1Cc1cc(C(=O)Nc2ccc(S(=O)(=O)c3ccccc3C(C)(C)C)cc2)c(O)c(O)c1O | 19.3 µM (active) | 24.3 µM (active) | 24.3 µM (active)
